From PubChem BioAssay (EPA / NIEHS)
Several values for one entry are separate records, joined by “and”; a condition that tells them apart may be missing. Equal values may be shown once. Some structures have more than one record in an assay (separate samples or runs), and their calls can disagree. Activity calls are given as the source filed them. How the source made its calls: active means hit-call score of the fitted dose curve at least 0.9, where 1 is the maximum; inconclusive means response in the unintended direction; inactive means score below 0.9.

test system: Thyroperoxidase (TPO), gene 54314; assay: CCTE_Simmons_AUR_rTPO: CCTE's Amplex UltraRed Assay for Thyroperoxidase (TPO) Inhibition, Simmons Lab (AID 2283662);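 on AC50: potency for loss of signal meaning inhibition of peroxidase activity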
Description: CCTE_Simmons_AUR_rTPO is a biochemical, single-readout assay that uses microsomes from rat thyroid gland in a tissue-based cell-free assay. Measurements were taken 0.5 hour after chemical dosing in a 384-well plate.CCTE_Simmons_AUR_rTPO is the assay component measured from the CCTE_Simmons_AUR_rTPO assay. It is designed to make measurements of thyroperoxidase (TPO) activity as detected with fluorescence intensity signals using the Amplex UltraRed technology as a form of enzyme activity reporter.Data from the assay component CCTE_Simmons_AUR_rTPO was analyzed at the endpoint, CCTE_Simmons_AUR_rTPO, in the positive analysis fitting direction relative to DMSO as the negative control and baseline of activity. Using a type of enzyme reporter, the Amplex UltraRed assay, loss-of-signal activity can be used to understand decreased peroxidase activity in the presence of excess […]. To generalize the intended target to other relatable targets, this assay endpoint is annotated to the oxidoreductase intended target family, where the subfamily is peroxidase.
As described previously (Paul et al., 2014), the AUR substrate was repurposed to detect peroxidase (ie, TPO) activity in the presence of excess H2O2 for the AUR-TPO assay. The reaction profile for the 384-well format AUR-TPO assay is scaled to an 80 ul assay volume containing 25 uM AUR, 300 uM H2O2, and 5 ug microsomal protein in 200 mM phosphate buffer. The assay concentration of thyroid microsomal protein was approximately […]. First, rat microsomes containing TPO and diluent 200mM potassium phosphate buffer were added to opaque, black 384-well plates (Greiner, BioExpress; Kaysville, Utah) using an automated liquid handler (BioTek MicroFlo; Winooski, Vermont) with a plastic 5 ul tubing cassette. Similarly, AUR was added next by automated liquid handling. Test compounds were administered using a HDRT as described earlier to achieve a 0.5% final DMSO concentration. Finally, H2O2 (300 uM, final concentration) was then added by the BioTek MicroFlo to initiate the reaction. Microplates were incubated at 37C in the dark for 30min. Plates were then shaken on a fluorescence plate reader (FLUOStar Optima, BMG LabTech; GmbH, Germany), and endpoint fluorescence (top read) was measured using 10 flashes per well at 544/590nm excitation/emission. Three biological replicates of technical singles were run for every chemical concentration tested. A titrated range of MMI served as a positive control for TPO inhibition on each plate of the AUR-TPO screening campaign. Test chemicals were administered as a titrated series of 8 concentrations from 5 nM up to 87.5 uM [final] for 30 minutes prior to single endpoint detection. Dimethylsulfoxide [DMSO] was used as the vehicle control. Methimazole [MMI] was used as the positive control and was administered as a titrated series of 8 concentrations from 1 nM up to 271 uM [final].

SMILES	AC50	outcome
Oc1cccc2cccnc12	18.4 µM (active) and 15.9 µM (active)	
Cc1ccc2ccccc2c1C	34.3 µM (active)	
CCOC(=O)Nc1cccc(OC(=O)Nc2ccccc2)c1	1.38 µM (active)	
C[C@H]1CCCC(=O)CCC/C=C/c2cc(O)cc(O)c2C(=O)O1	3.47 µM (active)	
CCCCCCCCc1ccc(O)cc1	6.82 µM (active)	
CC(C)(C)c1cc(O)ccc1O	1.84 µM (active) [middle of 5 runs]	
CCOP(=S)(OCC)SCSP(=S)(OCC)OCC	9.6 µM (active)	
Cc1ccccc1N	2.19 µM (active) and 2.51 µM (active)	
OCc1ccco1	28.5 µM (active)	
O=C(Nc1ccc2[nH]ccc2c1)c1cc2cc(F)ccc2n1Cc1cccc(F)c1	1.62 µM (active)	
NNC(=S)NN	0.205 µM (active)	
CCC(C)(C)c1ccc(O)c(C(C)(C)CC)c1	4.15 µM (active)	
O=C(O)C(Cl)(Cl)Cl		inactive
Clc1ccc(C2(Cn3cncn3)CC(Br)CO2)c(Cl)c1 (stereo not given)		inactive
CC12CC1(C)C(=O)N(c1cc(Cl)cc(Cl)c1)C2=O (stereo not given)		inactive
O=C(O)C(F)(F)C(F)(F)C(F)(F)C(F)(F)C(F)(F)C(F)(F)F	16.5 µM (active)	inactive
CCCCCCCCSC(=O)Oc1cc(Cl)nnc1-c1ccccc1	43.8 µM (active)	
Cc1ccc(N)cc1Cl	0.0109 µM (active)	
CC(C)(c1ccccc1)c1ccc(O)c(C(C)(C)c2ccccc2)c1	19.6 µM (active)	
COP(=S)(OC)Oc1ccc(Sc2ccc(OP(=S)(OC)OC)cc2)cc1	11.6 µM (active)	
Clc1ccc(COC(Cn2ccnc2)c2ccc(Cl)cc2Cl)cc1 (stereo not given)	43.8 µM (active)	
CCOP(=S)(OCC)Oc1nc(Cl)c(Cl)cc1Cl	10.4 µM (active)	
CC(C)(C)CC(C)(C)c1ccc(O)cc1	11.6 µM (active)	
COP(=O)(OC)O/C(=C\Cl)c1cc(Cl)c(Cl)cc1Cl	48.3 µM (active)	
CC(C)c1cccc(C(C)C)c1O	10.3 µM (active)	
CC(C)(c1ccc(OCC2CO2)cc1)c1ccc(OCC2CO2)cc1 (stereo not given)	43.5 µM (active)	
CC1(C)CCC(Cc2ccc(Cl)cc2)C1(O)Cn1cncn1 (stereo not given)		inactive
CCC1(c2ccc(N)cc2)CCC(=O)NC1=O (stereo not given)	0.935 µM (active)	
CC1(C)Cc2cccc(O)c2O1	12.2 µM (active)	
